Bioassay records (PubChem BioAssay)
Fam108B counter: Fam108B inhibition, counter-screen for RBBP9 inhibitors. AID 1947. actives 0.33% (n = 300,000). recombinant Fam108B, FP-Rh probe fluorescence polarization. inhibition, % at 9.51 µM;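 active = inhibition above the screen mean inhibition plus 3 SD, computed separately per campaign, cut at about 18% in these data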;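 also: inhibitors lower polarization as less probe binds the enzyme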
LYPLA2 inh: blocks human lysophospholipase 2, a PME1 counter-screen; O95372; recombinant LYPLA2, FP-Rh probe fluorescence polarization; inhibition, % at 5.9 µM; actives 0.38% (n = 320,000); AID 2177;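 active = inhibition above the screen-wide mean plus 3 SD, limit set per campaign, cut at about 26% in these data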
Target sequence (O95372 whole entry, looked up): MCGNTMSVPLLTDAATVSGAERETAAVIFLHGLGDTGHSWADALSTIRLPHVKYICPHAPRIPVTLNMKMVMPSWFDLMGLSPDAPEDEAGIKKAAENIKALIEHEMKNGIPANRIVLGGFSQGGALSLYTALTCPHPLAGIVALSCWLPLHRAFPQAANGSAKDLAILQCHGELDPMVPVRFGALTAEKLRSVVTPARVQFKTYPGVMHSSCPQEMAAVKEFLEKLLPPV
PREPL inhibitor: inhibits the human prolyl oligopeptidase-like enzyme; inhibition, % at 5.96 µM; Q4J6C6; recombinant PREPL, fluorescence polarization activity-based probe; actives 0.68% (n = 320,000); in the data active = inhibition above about 43%
LYPLA1 inh: counter-screen for PME1 inhibitors: inhibitors of human LYPLA1; AID 2174; inhibition, % at 5.9 µM; actives 0.16% (n = 320,000); O75608; recombinant LYPLA1, FP-Rh probe fluorescence polarization;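 active = inhibition above the mean of all tested compounds plus 3 SD, set per campaign, cut at about 14% in these data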;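 also: inhibitors block serine hydrolase probe labeling of LYPLA1 so polarization falls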
PME-1 primary: blocks human protein phosphatase methylesterase 1; Q9Y570; recombinant PME-1, FP-Rh probe fluorescence polarization; inhibition, % at 5.9 µM; actives 0.53% (n = 320,000); AID 2130;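 active = inhibition above the campaign mean of all compounds plus 3 SD, cut at about 26% in these data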;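 also: competitive labeling of PME-1 active site by serine hydrolase directed probe; inhibitors block probe labeling so polarization falls and inhibition rises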
Target sequence (Q9Y570 whole entry, looked up): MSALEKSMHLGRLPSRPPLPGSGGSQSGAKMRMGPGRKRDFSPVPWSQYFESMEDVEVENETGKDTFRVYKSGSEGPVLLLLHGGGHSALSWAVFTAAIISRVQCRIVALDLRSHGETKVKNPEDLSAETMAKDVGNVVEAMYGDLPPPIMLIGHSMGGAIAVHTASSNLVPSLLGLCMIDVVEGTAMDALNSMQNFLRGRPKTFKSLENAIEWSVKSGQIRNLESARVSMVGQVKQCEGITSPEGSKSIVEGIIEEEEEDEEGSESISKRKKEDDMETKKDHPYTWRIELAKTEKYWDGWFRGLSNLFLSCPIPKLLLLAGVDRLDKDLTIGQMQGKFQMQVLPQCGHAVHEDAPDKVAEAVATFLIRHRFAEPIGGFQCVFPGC
LYPLA2 conf: LYPLA2 (human) inhibition, confirmation counter-screen; shares compounds with LYPLA2 inh; recombinant LYPLA2, FP-Rh probe fluorescence polarization; inhibition, % at 5.9 µM; actives 72% (n = 1,100); AID 2232;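 active = mean inhibition across replicates above the hit cutoff set in the primary screen, cut at about 26% in these data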;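 also: blocked labeling of the enzyme by serine hydrolase FP-Rh probe lowers polarization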
LYPLA2 gel ABPP: LYPLA2 (human) inhibition, late stage results; shares compounds with LYPLA2 inh; rhLYPLA2 in mouse brain proteome, gel ABPP FP-Rh; inhibition, % at 20 µM; actives 30% (n = 150); AID 652029;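 active = inhibition of LYPLA2 enzyme probe labeling above about 50%, limit read from the data; inactive = inhibition below that limit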;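 also: loss of FP-Rh probe labeling of the LYPLA2 gel band measured as band density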
Each line names hits and unclear results; the compound was inactive in the other large screens (follow-up assays come after a bar, where shown). Sampled rows, rich in hits. Any-hit rate of the full collection: about 1.3%.

Cc1ccc(NC(=O)c2ccc(CNc3c(N4CCOCC4)c(=O)c3=O)cc2)cc1	none
CSc1nnc(NC(=O)c2ccc(S(=O)(=O)N3CCOCC3)cc2)s1	none
O=[N+]([O-])c1ccc(Oc2ccc(-c3nnco3)cc2)c(Cl)c1	LYPLA2 inh 32 | LYPLA2 conf inactive
CCOC(=O)C1CCN(C(=O)CSc2ccccc2Cl)CC1	none
CC(NC(=O)c1cccc(S(=O)(=O)N2CCN(Cc3ccccc3)CC2)c1)c1ccc(Br)cc1 (centres undefined)	none
Cc1cc(C)c(NC(=O)CNC(=O)c2ccccc2OCc2c(C)noc2C)c(C)c1	none
COc1ccc(C2=COc3ccccc3C(=O)N2)cc1	none
O=C(NCc1ccc2c(c1)OCO2)c1cc(COc2c(F)cccc2F)on1	none
CCN1C(=O)[C@@H]2[C@@H](c3ccc(-c4ccc(OC)cc4)cc3)N3CCC[C@@]3(C(=O)OC)[C@@H]2C1=O	none
Cc1ccc(N2C(=O)c3ccccc3C2=O)cc1	none
O=C(Nc1ccc(S(=O)(=O)N2CCOCC2)cc1)c1cc(S(=O)(=O)N2CCOCC2)ccc1Cl	LYPLA2 inh 40 | LYPLA2 conf 38
O=c1[nH]ncn1-c1ccc(Br)cc1	none
COC(=O)c1cc(NC(=O)c2ccccc2)c(=O)oc1C	LYPLA2 inh 27 | LYPLA2 conf inactive
COc1ccc(C(=O)NC(=S)Nc2ccc(Cc3ccncc3)cc2)cc1	LYPLA2 inh 32 | LYPLA2 conf 35
CN(CC(=O)O/N=C(\N)c1ccc([N+](=O)[O-])cc1)S(=O)(=O)c1ccc2ccccc2c1	LYPLA2 inh 59 | LYPLA2 conf 63 | LYPLA2 gel ABPP inactive
CCn1c(=O)c2c(n3c(=S)[nH]nc13)-c1ccccc1CC21CCCCC1	none
COc1cc(C(=O)NCC(=O)NC(C)CCc2ccccc2)cc(OC)c1OC (centres undefined)	LYPLA2 inh 27 | LYPLA2 conf inactive
COc1ccc(-n2nc(C(=O)NCC(=O)N3CCN(c4ccc(F)cc4)CC3)c3ccccc3c2=O)c(OC)c1	LYPLA2 inh 58 | LYPLA2 conf 62 | LYPLA2 gel ABPP inactive
O=C1N/C(=N/S(=O)(=O)Cc2ccccc2)S/C1=C/c1ccc2c(c1)OCO2	none
CCCCCC1CC(CC(=O)Nc2ccc([N+](=O)[O-])cc2)C(=O)O1 (centres undefined)	LYPLA2 inh 36 | LYPLA2 conf 31
O=C(c1ccc2nsnc2c1)N1CCN(c2ccc([N+](=O)[O-])cc2)CC1	LYPLA2 inh 27 | LYPLA2 conf inactive
Cc1ccc(N2C(=O)c3ccc(C(=O)N4CCN(Cc5ccccc5)CC4)cc3C2=O)cc1	LYPLA2 inh 33 | LYPLA2 conf 27
CCc1cccc(C)c1NC(=O)CN1CCN(S(=O)(=O)c2ccc(C(C)(C)C)cc2)CC1	none
Cc1cc(OCC(=O)Nc2ccc(CN3CCOCC3)cc2)c2c(C)c(C)c(=O)oc2c1	LYPLA2 inh 30 | LYPLA2 conf 36
Cn1c(CNC(=O)CNC(=O)Cc2ccccc2)cc(=O)n(C)c1=O	none
Cc1cc(OCC(=O)Nc2ccc(S(=O)(=O)N3CCN(C)CC3)cc2)ccc1Cl	none
Cc1cc(OCC(=O)Nc2ccc(CN3CCOCC3)cc2)c2c(C)cc(=O)oc2c1	LYPLA2 inh 43 | LYPLA2 conf 48
O=c1ccc(-c2ccccc2)nn1Cc1ccc(F)cc1	LYPLA2 inh 27 | LYPLA2 conf inactive
O=C(OCC(=O)N1CCN(Cc2ccccc2)CC1)c1cc(Cl)ccc1[N+](=O)[O-]	LYPLA2 inh 39 (no result: Fam108B counter) | LYPLA2 conf 40
Oc1ccc2ccccc2c1N=Nc1ccc(F)cc1	LYPLA2 inh 29 | LYPLA2 conf inactive
O=C(NC(=S)Nc1ccccc1N1CCOCC1)c1ccc(-c2ccccc2F)o1	none
COc1ccc(CNCc2cccc(Oc3ccccc3)c2)cc1	none
COc1cccc(-c2nc(NCc3ccccc3)c3ccccc3n2)c1O	none
C[C@H](CO)N1C[C@H](C)[C@@H](CN(C)S(=O)(=O)c2cccs2)Oc2ccc(NS(=O)(=O)c3ccc(F)cc3)cc2C1=O	none (no result: Fam108B counter, LYPLA2 inh, LYPLA1 inh, PME-1 primary)
O=c1ccc(-c2ccccc2)nn1Cc1ccc(F)cc1Cl	LYPLA2 inh 35 | LYPLA2 conf 34
CCNC(=S)Nn1cnc2ccccc21	none
CCn1cnc2sc(C(=O)Oc3cccc(C)c3)c(C)c2c1=O	LYPLA2 inh 28 | LYPLA2 conf 36
O=C(c1ccc(CNc2c(N3CCOCC3)c(=O)c2=O)cc1)N1CC=C(c2ccccc2)CC1	LYPLA2 inh 44 | LYPLA2 conf 41
O=[N+]([O-])c1ccc(OCCN2CCNCC2)cc1	LYPLA2 inh 29 | LYPLA2 conf 26
CCOc1ccc(S(=O)(=O)Nc2cccc(C(=O)NCCCn3ccnc3)c2)cc1	none (no result: Fam108B counter)
COC(=O)C1CCN(C(=O)CC(NC(=O)C(F)(F)F)c2cccs2)CC1 (centres undefined)	none
O/N=C/c1ccccc1Oc1ccc(Cl)cc1	none
Cc1ccc(OCC(=O)c2cc(C)n(C3CC3)c2C)c([N+](=O)[O-])n1	none
CN(Cc1cccs1)C(=O)c1cccc(S(=O)(=O)N2CCCCCC2)c1	none (no result: Fam108B counter)
N#Cc1ccc(OCC(=O)N2CCN(c3ccc(C(F)(F)F)cn3)CC2)cc1	LYPLA2 inh 64 (no result: Fam108B counter) | LYPLA2 conf 32
COc1ccc(CCNC(=O)COc2ccc(-c3ccccc3)cc2)cc1OC	LYPLA2 inh 30 | LYPLA2 conf 31
O=[N+]([O-])c1ccc(Oc2cccc3cccnc23)c(Cl)c1	LYPLA2 inh 28 | LYPLA2 conf inactive
O=C(COC(=O)c1cncc(Br)c1)NCc1ccc(Cl)cc1	LYPLA2 inh 27 | LYPLA2 conf inactive
CSc1ncccc1C(=O)OCC(=O)Nc1ccc(S(=O)(=O)N2CCCC2)cc1	none
O=C(CCCCCN1C(=O)[C@@H]2Cc3ccccc3CN2C1=O)NCCc1ccccc1	none
Clc1ccc(Oc2cccc(/C=N/n3cnnc3)c2)cc1	LYPLA2 inh 37 | LYPLA2 conf 32
COc1ccc(N2CCN(CC(=O)N3c4ccccc4CC3C)CC2)cc1 (centres undefined)	none
O=C(CN1CCSCC1)N/N=C/c1cccc(Cl)c1	none
CCCCCC1CC(CC(=O)Nc2ccc([N+](=O)[O-])cc2)OC1=O (centres undefined)	LYPLA2 inh 35 | LYPLA2 conf 37
CCCCCCOc1ccc(OC(=O)c2ccncc2)cc1	LYPLA2 inh 47 | LYPLA2 conf 56
